Test results from PubChem BioAssay (NCI).
About 83,000 compounds went through this panel and 20% of them were active in at least one assay; those are over-represented in the sample as a whole.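 Note: values are percent growth. 100 is the growth of untreated cells, values between 100 and 0 indicate rising inhibition; between -100 and 0 indicates cell death.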 Unmarked numbers belong to inactive results. Active and inactive are the calls of the source. The calls were made as follows: active = growth percent below 10; inactive = the rest.

System: NCI-H23 lung
Experiment: NCI-60 one-dose screen, 48 h (100 = growth as untreated, 0 = no growth, -100 = all killed)
Settings: 10 µM unless noted

| Structure (SMILES) | growth |
| --- | --- |
| C=C1C(=O)O[C@H]2[C@H]1CC/C(COC(=O)NCCc1c[nH]c3ccccc13)=C\CC[C@@]1(C)O[C@@H]21 | 59.5% |
| C/C(=N\Nc1cc(C)c2ccccc2n1)c1ccccn1 | 14% |
| Cc1ccc(-c2nc([P+](c3ccccc3)(c3ccccc3)c3ccccc3)c(N3C[C@H]4C[C@H](C3)c3cccc(=O)n3C4)o2)cc1 | 82.3% |
| COC(=O)[C@]12CC[C@@H](C)[C@H](C)[C@@H]1C1=CC[C@@H]3[C@@]4(C)CC(=O)[C@H](OC(=O)c5ccco5)[C@@]5(C)COC(=C45)C[C@@]3(C)[C@]1(C)CC2 | 33.5% |
| COc1ccc(/C=C/C(=O)NCC(C)O)cc1 (configuration not stated) | 93.5% |
| Cc1nn(-c2ccc(Cl)cc2)c(=O)n1CCn1cnc2ccccc21 | 96.2% |
| CN1CCN(CCOc2ccc(-c3cnc4c(-c5ccccc5F)cnn4c3)cc2)CC1 | 46.5% |
| O=C(NO)c1ccc(Cn2c(=O)n(-c3ccccc3)c(=O)c3ccccc32)cc1 | -38.7% (active) |
| COc1cccc2c1C(=O)c1c(O)c3c(c(O)c1C2=O)C[C@@](O)(C(=O)CO)C[C@@H]3OC1C[C@H](N)[C@H](O)[C@H](C)O1 (some centres not stated) | -33.5% (active) |
| CCC(CC)C(=O)OC(C)COc1ccc(C(C)(C)C)cc1 (configuration not stated) | 105% |
| Nc1ccc(Cl)cn1 | 97.7% |
| CN1CCN(CCOc2ccc(-c3cnc4c(-c5cccc(F)c5)cnn4c3)cc2)CC1 | 62.6% |
| CCCC1CCCCN1C(=O)OCC(C)C (configuration not stated) | 152% |
| O=S(=O)(NCCNc1cc(-c2cn(-c3ccccc3)nc2-c2cccc(O)c2)ccn1)c1cccc(F)c1 | 45.8% |
| Cc1cccc(C)c1NC(=O)CSC(=S)N1CCCCC1 | 88.7% |
| O=C(/C=C/c1cccc(O)c1)c1ccccc1O | 86.8% |
| O=C(NO)c1ccc(Cn2c(=O)n(CCc3ccc(O)cc3)c(=O)c3ccccc32)cc1 | -8.51% (active) |
| COc1ccc(O)c(-c2cc(-c3ccc(Cl)cc3)c(C#N)c(=O)[nH]2)c1 | 69.6% |
| CCC(=O)c1c(C)[nH]c(C)c1C | 94% |

| Structure (SMILES) | growth |
| --- | --- |
| COc1cc(-c2cc3ncccc3c3nc(OCCN(C)C)c4cccnc4c23)cc(OC)c1OC | 13.4% |
| O=C(/C=C/c1cccc2ccccc12)Nc1ncc(Cc2ccccc2)s1 | 22.1% |
| CC(C)/C=C/CC[C@](C)(O)[C@H]1CC[C@]2(C)[C@@H]1CC[C@@H]1[C@@]3(C)C/C(=C/c4cccc(C(F)(F)F)c4)C(=O)C(C)(C)[C@@H]3CC[C@]12C | 96.3% |
| O=C(NCN1C(=O)c2cccc3cccc(c23)C1=O)N1CCC(Cc2ccccc2)CC1 | 93.9% |
| COc1cnc2c(c1)C(=O)c1c-2n(CCCNCCN2CCOCC2)c(=O)c2cc([N+](=O)[O-])ccc12 | -21.7% (active) |
| CCCCCCCC(=O)SCC/C=C/[C@@H]1CC(=O)NCc2cccc(n2)CN(Cc2ccc3ccccc3c2)CC(=O)N[C@@H](C(C)C)C(=O)O1 | 45.7% |
| Fc1ccc2nc(-c3cc(-c4ccc5c(c4)OCO5)n[nH]3)[nH]c2c1 | 64% |
| Cn1cc(-c2nc(-c3cn(C)c4ncccc34)cs2)c2cc(F)ccc21 | 43.3% |
| NCCn1cc(-c2nc(-c3c[nH]c4ncccc34)cs2)c2ccccc21 | 83% |
| COc1ccc(-c2cc(-c3c(C)oc4cc5occc5c(OC)c4c3=O)nc(N)c2C#N)cc1OC | 73.4% |
| CN(C)c1ccc(N)c2ccccc12 | -79.6% (active) |
| CN(C)CCCCC(C(=O)CBr)(c1ccccc1)c1ccccc1 | 30.6% |
| O=C1Nc2ccccc2/C1=C/c1cn(CCCn2c3ccccc3c(=O)c3ccccc32)c2ccccc12 | 79.2% |
| C=C(C)[C@@H]1CC[C@]2(C=NCCCNCCCCNCCCN)CC[C@]3(C)[C@H](CC[C@@H]4[C@@]5(C)CCCNC(C)(C)[C@@H]5CC[C@]43C)[C@@H]12 | 82.5% |
| CCCCn1c(-c2ccc(O)cc2)cn2c3c(=O)[nH]c(=O)n(C)c3nc12 | 82.2% |
| Cc1nn(-c2ccc(Br)cc2)c2nc3[nH]c(=O)[nH]c(=O)c3nc12 | 99% |
| Cc1cc2nc3c4cc(N)ccc4n(CCN(C)C)c3nc2cc1C | 6.58% (active) |
| COc1ccc(-c2nc3c(c(C)nn3-c3ccc(F)cc3)c(=O)[nH]2)cc1 | 83.3% |
